Assay results published in PubChem BioAssay (NCI).
Compounds without any hit were thinned out: in the full panel of roughly 83,000, 20% have a hit.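 Step 1: grow cells in 96-well plates. Step 2: add test compound at a single concentration. Step 3: incubate 48 h. Step 4: record percent growth.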 Values without a mark were called inactive. Activity calls are given as the source filed them. Rule for the calls: active = growth percent below 10; inactive = the rest.

Tested on: MDA-MB-468 breast
Assay: NCI-60 one-dose screen, 48 h (100 = growth as untreated, 0 = no growth, -100 = all killed)
Conditions: 10 µM unless noted

Row | Compound | growth
1 | CCCOC(=O)c1ccc([N+](=O)[O-])o1 | 113%
2 | CCOC(=O)Cc1cnc(N/N=C(\C)c2cc3ccccc3o2)s1 | 99.8%
3 | COc1ccc(-c2cc3c(OC)c(OC)c(OC)cc3oc2=O)cc1 | 23.6%
4 | CCOC(=O)/C(F)=C/C1CC1CCc1cccc(C(F)(F)F)c1 (stereo unspecified) | 109%
5 | O=CN1N=C(c2ccc(Nc3ccnc4cc(Cl)ccc34)cc2)CC1c1ccccc1 (stereo unspecified) | 3.07% (active)
6 | CC(=O)[C@@]1(O)CC[C@H]2[C@@H]3CC[C@@H]4CC(=O)CC[C@]4(C)[C@H]3[C@@H](O)C[C@@]21C | 94.6%
7 | N#C/C(=C\c1cccc2c1OCO2)C(=O)Nc1sc2c(c1C#N)CCCC2 | 100%
8 | Cc1cc(O)c(C2=NN(c3ccc(S(N)(=O)=O)cc3)C(c3ccccc3O)C2)cc1Cl (stereo unspecified) | 17.2%
9 | COC(=O)[C@@]12CC[C@@H](C)[C@]3(C[C@@H](c4ccoc4)OC3=O)[C@H]1CC[C@@H]1O[C@@]12C | 106%
10 | C=CCNC(=O)Cc1c(-c2ccc(OC)cc2)oc2c(OC)c3c(c(OC)c12)OCO3 | 94.9%
11 | COc1ccccc1N1CCN(C(=O)c2ccc3nc(NC(=O)c4ccc(NCCc5ccccc5)c([N+](=O)[O-])c4)sc3c2)CC1 | 99.1%
12 | CCN(CCO)CC(=O)c1cc(Cl)cc(Cl)c1Cl | 110%
13 | O=C(Nc1cccc(-n2cc(-c3ccncc3)c(-c3ccc(O)c(Cl)c3)n2)c1)Nc1ccc(Cl)c(C(F)(F)F)c1 | 10%
14 | CC(=O)c1ccc2c3c(n(C)c2c1)CCCC3 | 77.9%
15 | COc1cc(N=Nc2ccc(N)cc2)c(OC)cc1N=Nc1ccccc1.[Cl][Zn][Cl] | 118%
16 | CCOC(=O)c1noc2c1CCc1cn(Cc3cc(OC)cc(OC)c3)cc1-2 | 108%
17 | N#Cc1c(-c2ccc(Cl)cc2)nc(SCc2ccccc2)nc1N1CCNCC1 | 10.3%
18 | COc1ccc(C2CC(c3ccccc3)=Nc3ccccc3S2)cc1 (stereo unspecified) | 102%
19 | O=S(=O)(Nc1ccc(Cl)cc1)c1ccc(-c2cnc(C3CC3)o2)cc1 | -27.7% (active)
20 | COc1cc(NCCN(CC(C)C)CC(C)C)c2ncc(C)cc2c1 | 11.7%
21 | CCCCC(C=O)(C=C=C(C)C)CC (stereo unspecified) | 108%
22 | Cc1nc2cc(NC(=O)CN3CCN(CCN4C(=O)c5cccc6cccc(c56)C4=O)CC3)ccc2s1 | 38.2%

Row | Compound | growth
23 | Cc1cccc2c1O/C(=C\c1ccc([N+](=O)[O-])o1)C2=O | -58.1% (active)
24 | CCCN1C(=O)/C(=c2\sc3n(c2=O)C2C(NN=3)N(CC)C(=O)N2CC)c2ccccc21 (stereo unspecified) | 4.78% (active)
25 | O=S(=O)(NCCNc1nccc(-c2c(-c3cccc(O)c3)nc3occn23)n1)c1cccc(F)c1 | 97%
26 | Nc1ncnc2c1c(-c1ccc(Oc3ccccc3)cc1)nn2C[C@@H]1SSC[C@H]1O | -0.15% (active)
27 | O=C(c1ccc(Cl)cc1Cl)N1CCOCC1 | 99.5%
28 | COc1cc(-c2ccc(NC(=O)CC(C)=O)c(OC)c2)ccc1NC(=O)CC(C)=O | 109%
29 | NC(=O)c1cc(Br)cc(Br)c1NS(=O)(=O)c1ccccc1 | 106%
30 | C#CC(C)(O)c1ccc(Cl)cc1 (stereo unspecified) | 94.5%
31 | N=c1ccc2nc3c(cc(N)c4ccccc43)oc-2c1 | -78.4% (active)
32 | COc1ccc(-c2nc3sccn3c2-c2ccnc(NCCNS(=O)(=O)c3ccc(C(F)(F)F)cc3)n2)cc1 | 30.2%
33 | CN(C)CCOc1nc2c3cccnc3cc(-c3cccc(Cl)c3)c2c2ncccc12 | 2.18% (active)
34 | C=C1C(=O)O[C@H]2[C@H]1CC/C(COC(=O)c1cccnc1N)=C\CC[C@@]1(C)O[C@@H]21 | 14.8%
35 | CN(CCC(=O)/C(=C\c1ccccc1)c1ccc(Cl)cc1)Cc1ccccc1 | -35.2% (active)
36 | COc1ccc(-c2cnc3c(-c4cccc5cnccc45)cnn3c2)cc1 | 47.9%
37 | CCCCCCSc1ncnc2nc[nH]c12 | 67.3%
38 | CNS(=O)(=O)Nc1nccc(Cc2c(C)c3ccc(Oc4ncccn4)cc3oc2=O)c1F | 62.9%
39 | FC(F)(F)c1cn(CCN2CCOCC2)c2ncnc(Cl)c12 | 9.54% (active)
40 | Cc1cn(-c2cc(NC(=O)c3cccc(C#Cc4cccc5[nH]nc(N)c45)c3)cc(C(F)(F)F)c2)cn1 | 67.7%
41 | COc1cccc(CNc2c3ccccc3nc3ccccc23)c1OC | 1.08% (active)
42 | O=C1Nc2ccccc2/C1=C/c1nc2ccccc2c(=O)[nH]1 | 93%
43 | Cc1ccc(-c2nc(C#N)c(S(=O)(=O)N(C)C)o2)cc1 | 81.6%
44 | N#CC1=C(N)Oc2c(sc3c(Br)cccc23)C1c1ccc(Br)cc1 (stereo unspecified) | 12.1%

Row | Compound | growth
45 | OC(COc1cccc2ccccc12)CN1CCN(c2ccccc2)CC1 (stereo unspecified) | 77.6%
46 | Fc1ccc(-c2cn3c(-c4c[nH]c5ccc(Br)cc45)csc3n2)cc1 | 74.9%
47 | Cc1ccc(-[n+]2c3cc(N)c(C)cc3nc3cc(C)c(Nc4ccccc4)cc32)cc1 | -86.2% (active)
48 | O=C(Nc1ccncc1)C(=O)c1cn(S(=O)(=O)c2cccc(Cl)c2F)c2ccccc12 | 33%
49 | COc1cc(-c2nc(-c3ccccc3)[nH]c2-c2ccnc(NCCCNS(=O)(=O)c3cccc(F)c3)n2)ccc1Cl | 43.2%
50 | CCOC(=O)N1CCC(N=C2CSc3nnc(-c4cc(C(F)(F)F)cc(C(F)(F)F)c4)n3N2)CC1 | 2.22% (active)
51 | COc1ccc(N/N=C/c2cn(-c3ccc(C(=O)O)cc3)nc2-c2cc3ccccc3oc2=O)cc1 | 107%
52 | CCN1C(=O)N(CC)C2Nn3c(s/c(=C\c4ccc([N+](=O)[O-])cc4)c3=O)=NC21 (stereo unspecified) | 7.37% (active)
53 | CCN(CC)CC(O)CNc1ccnc2cc(Cl)c(Cl)cc12 (stereo unspecified) | 83.5%
54 | O=C(Nc1cccc(-c2ccc(Cl)c(C(F)(F)F)c2)c1)C1CCN(Cc2cccc3cccnc23)CC1 | -5.03% (active)
55 | Cc1ccc(NC2=CC(=O)C(=O)c3ccccc32)cc1 | -12.4% (active)
56 | O=c1[nH]c([C@@H]2CCCN2)nc2c1oc1ccc(Cl)cc12 | 33.6%
57 | NC(=O)CSc1oc(-c2ccccc2)nc1S(=O)(=O)c1ccc(Br)cc1 | 73.9%
58 | Nc1cc2c3c(cccc3c1)C(=O)N(CCN1CCCC1)C2=O | 40.2%
59 | Nc1c(CNCc2nnn(Cc3ccccc3)c2N)nnn1Cc1ccccc1 | 100%
60 | COc1cccc(Sc2ccc([N+](=O)[O-])c3no[n+]([O-])c23)c1 | 69.9%
61 | CN1CCN(Cc2ccc(NC(=O)c3cncc(C#Cc4cnc5ccc(NCCO)nn45)c3)cc2C(F)(F)F)CC1 | -55.5% (active)
62 | Nc1ccc(S(=O)(=O)O)c2ccc(N=Nc3ccc(N=Nc4ccc(S(=O)(=O)O)cc4)c4ccccc34)c(O)c12 | 96.6%
63 | Cc1cccc(Cl)c1NC(=O)c1cnc(Nc2cc(N3CCOCC3)cc(S(C)(=O)=O)c2)s1 | 26.7%
64 | Cc1ccc(/C=C(\C#N)n2nc3cccc(F)c3n2)cc1 | 85.2%
65 | c1ccc(-c2cc3n4c(-c5ccccc5)nn(-c5ccccc5)c4cnc-3n2)cc1 | 70.2%
66 | O=S(=O)(NCCNc1nccc(-n2cnc3ccccc32)n1)c1ccc(Br)cc1 | 84%

Row | Compound | growth
67 | CC1CCC(C)N(C)C1 (stereo unspecified) | 105%
68 | C/C(=N/NC(N)=S)C(=O)O | 39.2%
69 | CCOC(=O)C1=C(C)NC(C)=C(C(=O)OCC)C1(C)C | 98.8%
70 | O=C(Nc1cccc2[nH]c(C(F)(F)F)nc12)c1ccc(F)cc1 | 65.6%
71 | N=c1ccccn1CCO | 113%
72 | Fc1cccc(Oc2ccc(Nc3ncnc4ccc(OCCCN5CCOCC5)cc34)cc2Cl)c1 | -14.1% (active)
73 | CCCC(c1nnnn1C1CCCCC1)N1CCN(C(=O)c2ccco2)CC1 (stereo unspecified) | 15.2%
74 | COc1ccc(/C(C)=C(\c2ccc(Cl)cc2)c2ccc(OCCN3CCCCCC3)cc2)cc1F | 35.3%
75 | NC(N)=N/N=C(/c1ccccc1)c1ccc(Cl)cc1 | 39.6%
76 | Cc1cn(C2CCCCO2)c(=O)nc1NO (stereo unspecified) | 65%
77 | CN(C)CCS(=O)(=O)CCN(C)C | 105%
78 | COc1cc(/C=C/C(=O)/C=C(O)/C=C/c2ccc(OC(=O)C34CC5CC(CC(C5)C3)C4)c(OC)c2)ccc1OC(=O)C12CC3CC(CC(C3)C1)C2 | 108%
79 | O=C1/C(=C/c2ccc(F)cc2)Sc2c(Br)cccc21 | 84.1%
80 | CCNC(=O)Oc1ccc(/C(=C(/C)Cc2ccc(OC)cc2)c2ccc(OCCN(CC)CC)cc2)cc1 | 46.6%
81 | CCOC(=O)CCC(NC(=O)c1ccc(N)cc1)C(=O)OCC (stereo unspecified) | 102%
82 | Cc1ccc(C2CC(c3ccc(Nc4nc(NCCO)nc(Nc5ccc(Cl)cc5)n4)cc3)=Nc3c(N)nc(N)nc3N2)cc1 (stereo unspecified) | -80% (active)
83 | O=c1oc2ccc(-c3ccc(F)cc3F)cc2c(=O)n1-c1ccc(F)c(F)c1 | -10.8% (active)
84 | COc1nc2c(c(=O)[nH]1)C(c1ccc(Oc3ccnc4cc(Cl)ccc34)c(OC)c1)C=C(c1cc(OC)c(OC)c(OC)c1)N2 (stereo unspecified) | 92.1%
85 | COc1ccccc1-n1c(-c2ccc(O)cc2C)cn2c3c(=O)[nH]c(=O)n(C)c3nc12 | 88.6%
86 | CN(Cc1cnc2nc(N)nc(N)c2n1)c1ccc(C(=O)N[C@@H](CCc2nn[nH]n2)c2nn[nH]n2)cc1 | 52.8%
